# Bioassay records as filed in PubChem.
# PD-1 reverse act: reversal of PD-1 mediated T-cell inhibition. AID 2316. activation, % (test concentration not listed). 29,000 tested, under 10 active. primary human CD4 T cells, PD-L1 beads, CellTiter-Glo 96 h; call rule not given here
# NOMO-1 viab: STK33 inhibitor candidate reducing NOMO-1 cell viability. hit rate 7.5% among 37,000. NOMO-1 AML viability, CellTiter-Glo luminescence, 72 h. inhibition, % (no concentration beside the values); in the data active = inhibition above about 80%; inconclusive = no clear call, values can overlap the other calls
# U2OS ROS induce: cancer cell ROS induction; U2OS ROS induction, H2DCF-DA fluorescence; hit rate 2% among 46,000; ROS induction (% of piperlongumine), % at 10 µM; AID 624156; in the data active = ROS induction above about 79%, passing the limit was not always enough; inconclusive = no clear call, values can overlap the other calls
# A number is an active result; . = inactive; ? = inconclusive; / = not tested or not shown. Shown is part of a subset that was picked to be rich in hits.
SMILES,PD-1 reverse act,NOMO-1 viab,U2OS ROS induce
C[C@@H]1CCCCO[C@@H](CN(C)S(=O)(=O)c2ccc(Cl)cc2)[C@@H](C)CN([C@H](C)CO)C(=O)c2cc(NS(=O)(=O)c3cccs3)ccc2O1,.,.,94
CCOC(=O)N1CCN(C(=O)CSc2ccc(-c3cccs3)nn2)CC1,/,/,.
Cc1ccc(S(=O)(=O)N(C)C[C@@H]2Oc3ccc(NC(=O)CCC(F)(F)F)cc3CC(=O)N([C@H](C)CO)C[C@H]2C)cc1,/,.,.
CCCn1c2ccccc2c2nnc(SCCC(=O)O)nc21,.,.,.
CC1(C)CC[C@@]2(C(=O)O[C@@H]3O[C@H](CO)[C@@H](O)[C@H](O)[C@H]3O)C(C1)C1=CCC3[C@@]4(C)CC[C@@H](O[C@@H]5O[C@H](CO)[C@@H](O)[C@H](O)[C@H]5O[C@@H]5O[C@H](CO)[C@@H](O)[C@H](O)[C@H]5O)C(C)(C)C4CC[C@@]3(C)[C@]1(C)C[C@H]2O (some centres undefined),.,.,.
COc1ccc(NC(=O)Nc2ccc3c(c2)C(=O)N([C@@H](C)CO)C[C@@H](C)[C@@H](CN(C)Cc2ccc(-c4ccccc4)cc2)O3)cc1,.,116,.
O=C(Nc1csc2ccccc12)N1CCN(C(c2ccccc2)c2ccccc2)CC1,/,/,.
C=CCN1Cc2ccccc2[C@@H]2OC(c3ccc(OCCCO)cc3)=N[C@]2(CCS(=O)(=O)c2ccccc2)C1=O,/,/,.
C[C@H](CO)N1C[C@H](C)[C@@H](CN(C)Cc2ccncc2)Oc2c(NC(=O)c3nc4ccccc4s3)cccc2C1=O,.,.,.
CC(CC(O)C1OC1(C)C)[C@@H]1CCC2(C)C3=CCC4C(C)(C)C(=O)CCC4(C)C3CC[C@@]12C (some centres undefined),/,101,.
Cc1cc(C(=O)Nc2cccc3c2O[C@@H](CN(C)Cc2ccc(-c4ccccc4)cc2)[C@H](C)CN([C@@H](C)CO)C3=O)n(C)n1,.,.,?
C[C@H]1CN([C@@H](C)CO)C(=O)Cc2cc(NS(=O)(=O)c3ccc(Cl)cc3)ccc2O[C@H]1CN(C)Cc1ccc(-c2ccccc2)cc1,.,111,.
COc1ccc2c(c1)c(=O)oc1cc(OCC(=O)Nc3cc(C)cc(C)c3)ccc12,/,94,/
C[C@@H]1CN([C@@H](C)CO)C(=O)c2cc(N(C)C)ccc2O[C@H]1CN(C)Cc1ccc(Oc2ccccc2)cc1,.,.,.
C=CCNC(=O)[C@@H]1[C@H]2C(=O)O[C@H](c3ccccc3)[C@H](c3ccccc3)N2[C@H](c2ccccc2OCCO)[C@@]12C(=O)Nc1ccc(C#CCCO)cc12,/,/,135
C[C@@H]1CN([C@H](C)CO)C(=O)c2cc(NC(=O)Nc3ccc(F)cc3)ccc2O[C@H]1CN(C)CC1CCCCC1,.,.,.
COC(=O)COc1cccc(NC(=O)c2cccc(C)c2)c1,.,121.0,.
Cc1nc2c(C(=O)NCC3CCCO3)cnn2c(C)c1Cc1ccccc1Cl (centres undefined),/,/,.
C[C@@H]1CN([C@@H](C)CO)C(=O)c2cc(NC(=O)NC3CCCCC3)ccc2O[C@@H]1CN(C)Cc1ccc(Oc2ccccc2)cc1,.,120,.
Cc1ccc2c(Sc3ccc(Cl)cc3)c(C(=O)O)[nH]c2c1,/,/,.
CCOC(=O)CNc1nnc(-c2ccccc2)c(-c2ccccc2)c1C#N,/,/,.
COc1ccc(-c2oc3cc(OC)c(OC)c(O)c3c(=O)c2OC)cc1OC,.,.,82
C[C@H]1CN([C@@H](C)CO)C(=O)c2cccc(NC(=O)c3nc4ccccc4s3)c2O[C@H]1CN(C)Cc1ccccc1,.,.,.
O=C(Nc1ccc(Cl)cc1)c1ccn[nH]1,/,/,.
COc1ccc(CN(C)C[C@H]2Oc3ccc(NC(=O)Nc4cccc5ccccc45)cc3C(=O)N([C@H](C)CO)C[C@H]2C)cc1,/,.,.
SMILES,PD-1 reverse act,NOMO-1 viab,U2OS ROS induce
CC(=O)N1Cc2ccccc2C[C@@]2(N=C(c3ccc(OCCCO)cc3)O[C@H]2c2ccccc2)C1=O,/,/,79
C[C@H](CO)N1C[C@H](C)[C@H](CN(C)S(=O)(=O)c2ccc(Cl)cc2)Oc2c(NC(=O)Nc3ccc(F)cc3)cccc2C1=O,.,93,?
COc1ccc(NC(=O)Nc2cccc3c2O[C@H](CN(C)S(C)(=O)=O)[C@H](C)CN([C@@H](C)CO)C3=O)cc1,.,.,.
O=C(c1cc2ccccc2oc1=O)N(Cc1ccccc1)Cc1ccccc1,/,/,.
C[C@@H]1CN([C@H](C)CO)C(=O)Cc2cc(NC(=O)Cc3cn(C)c4ccccc34)ccc2O[C@H]1CN(C)Cc1ccc(Cl)c(Cl)c1,.,114.9,.
Cc1ccc(S(=O)(=O)N(C)C[C@@H]2Oc3ccc(NC(=O)CCC(F)(F)F)cc3CC(=O)N([C@@H](C)CO)C[C@@H]2C)cc1,.,134,.
C[C@@H]1CN([C@H](C)CO)C(=O)c2cc(NC(=O)C3CCCCC3)ccc2O[C@H]1CN(C)Cc1ccc(-c2ccccc2)cc1,.,.,.
CCOC(=O)CSc1ncnc2c1sc1nc3c(cc12)COC(C)(C)C3,.,.,.
Cc1nc(SCC(=O)NCc2ccco2)c2c3c(sc2n1)CCC3,.,.,.
C/C1=C/CC/C(CO)=C\[C@H]2OC(=O)C(CN3CCCC3C(=O)O)[C@@H]2[C@@H](OC(=O)C(C)CO)C1 (some centres undefined),/,/,132
Cn1c(CSc2nc3ccccc3s2)nnc1SCC(=O)NCCO,/,/,.
CCOC(=O)c1c(NC(=O)c2nn(CC)cc2Br)c(C#N)nn1-c1ccccc1,.,.,125
COCCOC(=O)N1C(=O)[C@@]2(c3ccccc31)[C@H](C(N)=O)[C@H]1C(=O)O[C@H](c3ccccc3)[C@H](c3ccccc3)N1[C@@H]2c1ccc(O)cc1,/,/,.
CNC(=O)[C@H]1O[C@@H](n2cnc3c(NCc4cccc(I)c4)ncnc32)C(O)[C@H]1O (some centres undefined),/,.,.
Cc1c(Cl)cccc1NC(=O)CN(c1cccc(F)c1)S(C)(=O)=O,.,.,.
C[C@@H]1CCCCO[C@@H](CN(C)C(=O)Nc2cccc3ccccc23)[C@@H](C)CN([C@H](C)CO)C(=O)c2cc(NS(=O)(=O)c3ccc(Cl)cc3)ccc2O1,/,102,107
COc1cccc(C(=O)COc2cccc(NC(=O)c3cccc([N+](=O)[O-])c3)c2)c1,.,?,.
COc1ccc2c(c1)CCC(=O)C2,.,.,.
CC(=O)N[C@@H](Cc1ccccc1)C(=O)NN,.,.,.
COC(=O)C(CC#Cc1ccc2c(c1)[C@]1(C(=O)N2)[C@H](c2ccc(OCCO)cc2)N2[C@H](c3ccccc3)[C@H](c3ccccc3)OC(=O)[C@H]2[C@@H]1C(=O)N1CCCCCCC1)C(=O)OC,/,/,128
Cc1ccc(S(=O)(=O)Nc2cccc3c2O[C@@H](CN(C)Cc2ccc(C(F)(F)F)cc2)[C@@H](C)CN([C@@H](C)CO)C3=O)cc1,.,.,.
C[C@H]1CN([C@@H](C)CO)C(=O)c2cc(NC(=O)Nc3cccc4ccccc34)ccc2O[C@@H]1CN(C)Cc1ccc(Oc2ccccc2)cc1,.,121.2,.
Cc1noc(C)c1CSc1n[nH]c(=O)n1Cc1ccco1,/,/,.
C=CCNC(=O)[C@@H]1[C@H]2C(=O)O[C@H](c3ccccc3)[C@H](c3ccccc3)N2[C@H](c2ccccc2OCCO)[C@@]12C(=O)Nc1ccc(C#CC3(O)CCCCCC3)cc12,/,/,146
Cc1cc(NC(=O)CN(c2ccc(Cl)c(C(F)(F)F)c2)S(C)(=O)=O)ccc1Br,.,103,.
COc1ccc(CN(C)C[C@@H]2Oc3ccc(NC(=O)Nc4cccc5ccccc45)cc3C(=O)N([C@@H](C)CO)C[C@@H]2C)cc1,.,.,.
FC(F)(F)c1cccc(C=NCc2ccc(-c3cccs3)s2)c1,/,/,.
COc1ccc(C(NC(=O)C2CC=CCC2C(=O)O)c2ccccc2)cc1 (centres undefined),/,/,.
O=c1c2ccccc2nc(SCc2ccc(Cl)cc2)n1CC1COc2ccccc2O1 (centres undefined),/,/,.
COc1ccc(NC(=O)Nc2ccc3c(c2)C(=O)N([C@H](C)CO)C[C@H](C)[C@H](CN(C)Cc2ccc(C(F)(F)F)cc2)OCCCC[C@@H](C)O3)cc1,.,122,.
